Where a name gives a salt, the structure may show the parent alone.
What follows are compounds tested on Danio rerio larvae Tg(actc1b:ZsGreen-LC3), 3 dpf (assay: LC3 puncta relative area vs vehicle, with NH4Cl (autophagic flux) (log2 fold change); higher = more autophagy). Details: 10 µM; treatment time 16 h; NH4Cl: + 100 mM, 4 h.
Description: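 Transgenic Tg(actc1b:ZsGreen-map1lc3) zebrafish larvae (2 dpf) were treated for 16 h with Tocris library compounds at 10 µM (n = 12 larvae per compound). Skeletal-muscle LC3 puncta area relative to body area was measured by high-content confocal imaging before and after 4 h of 100 mM NH4Cl (autophagic flux), normalised to vehicle (DMSO), and reported as log2 fold change.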

| SMILES | LC3 puncta (log2) |
| --- | --- |
| N=C(N)SCCc1c[nH]cn1 [Imetit dihydrobromide] | 0.713 |
| N[C@H](C(=O)O)c1ccc(C(=O)O)c(O)c1 [(S)-4-Carboxy-3-hydroxyphenylglycine] | -0.0785 |
| Clc1cccc(Nc2nnc(-c3ccccc3)c3ccccc23)c1 | 0.446 |
| Brc1c(NC2=NCCN2)ccc2nccnc12 | 0.713 |
| O=C(O)c1cccnc1C(=O)O [Quinolinic acid] | 0.453 |
| O=C(O)C=C1CCCc2ccccc2C1O (stereo not given) | -0.285 |
| NC(=O)OCC(COC(N)=O)c1ccccc1 [Felbamate] | -0.777 |
| CC1=NN(c2ccccc2)C(=O)C1 [Edaravone] | 0.405 |
| CCOC(=O)C1=C(C)NC(C)=C(C(=O)OC)C1c1cccc([N+](=O)[O-])c1 (stereo not given) [Nitrendipine] | 0.513 |
| COC(=O)C1=C(C)NC(C)=C(C(=O)OCCSc2ccccc2)C1C (stereo not given) | 0.664 |
| Fc1ccc(C(c2ccc(F)cc2)N2CCN(C/C=C/c3ccccc3)CC2)cc1 [Flunarizine dihydrochloride] | 0.536 |
| COc1ccc([C@@H]2Sc3ccccc3N(CCN(C)C)C(=O)[C@@H]2OC(C)=O)cc1 [Diltiazem hydrochloride] | 0.194 |
| O=C(O)CC/C=C\C[C@H]1CO[C@@H](c2ccccc2Cl)O[C@H]1c1ccccc1O | -0.012 |
| c1ccc(CN(CC2=NCCN2)c2ccccc2)cc1 [Antazoline hydrochloride] | 0.684 |
| COc1ccccc1N1CCN(CCCCN2C(=O)c3ccccc3C2=O)CC1 [NAN-190 hydrobromide] | 0.496 |
| O=C1c2ccccc2CCC1CNCCc1ccc(O)cc1 (stereo not given) [HEAT hydrochloride] | 0.616 |
| O=C1CC2(CCCC2)CC(=O)N1CCNCC1COc2ccccc2O1 (stereo not given) | 0.515 |
| O=C(OCCN1CCCCC1)c1c[nH]c2ccccc12 | 0.6 |
| CC(N)(Cc1ccc(O)c(O)c1)C(=O)O (stereo not given) | 0.209 |
| CC(C(O)c1ccc(O)cc1)N1CCC(Cc2ccccc2)CC1 (stereo not given) [Ifenprodil hemitartrate] | 0.445 |

| SMILES | LC3 puncta (log2) |
| --- | --- |
| COc1cc(N)c(Cl)cc1C(=O)OCCCN1CCCCC1 | 0.449 |
| CC(CCCCC(=O)Nc1ccc(C(F)(F)F)cc1)NCCc1cnc[nH]1 (stereo not given) [HTMT dimaleate] | 0.469 |
| COc1ccc(CCN(C)CCc2ccc(OC)c(OC)c2)cc1OC [YS-035 hydrochloride] | 0.374 |
| Cc1ccc2c(c1)c1c3n2CCNC3CCC1 (stereo not given) [Pirlindole mesylate] | 0.527 |
| Nc1nc2ccc(OC(F)(F)F)cc2s1 [Riluzole] | 0.631 |
| CN1CCC(=C2c3ccccc3CC(=O)c3sccc32)CC1 [Ketotifen fumarate] | 0.874 |
| COc1ccc2[nH]c(-c3ccccc3)c(CCNC(C)=O)c2c1 [2-Phenylmelatonin] | 0.594 |
| c1ccc2oc(C3=NCCN3)cc2c1 [2-BFI hydrochloride] | -0.32 |
| O=C(O)c1cc(=O)c2ccccc2[nH]1 [Kynurenic acid] | -0.156 |
| O=S(=O)(c1cccc2c(Cl)cccc12)N1CCCNCC1 [ML 9 hydrochloride] | 0.383 |
| COc1cc(C(=O)OCCCN2CCCN(CCCOC(=O)c3cc(OC)c(OC)c(OC)c3)CC2)cc(OC)c1OC [Dilazep] | 0.426 |
| CCC(C)N(C)C(=O)c1cc2ccccc2c(-c2ccccc2Cl)n1 (stereo not given) | 0.363 |
| CN(C)CCCn1cc(C2=C(c3c[nH]c4ccccc34)C(=O)NC2=O)c2ccccc21 | 0.575 |
| CC[C@@H]1C(=O)OC[C@@H]1Cc1cncn1C [Pilocarpine hydrochloride] | 0.652 |
| CCOC(=O)C1=C[C@]2(CC)CCCN3CCc4c(n1c1ccccc41)[C@@H]32 [Vinpocetine] | 1 |
| CC(C)NC[C@@H](O)COc1cccc2ccccc12 [(R)-(+)-Propranolol hydrochloride] | -0.318 |
| CN1CCN(C2=Cc3ccccc3Oc3ccc(Cl)cc32)CC1 | 0.934 |
| CCCCCCN(CCCCCC)C(=O)Cc1c(-c2ccc(F)cc2)[nH]c2ccccc12 | 0.295 |
| Cc1ccc(OCC(O)C(C)NC(C)C)c2c1CCC2 (stereo not given) [ICI 118,551 hydrochloride] | 0.592 |
| CSc1ccc2c(c1)C(N1CCN(C)CC1)Cc1ccccc1S2 (stereo not given) [Methiothepin maleate] | -0.129 |

Reference: the supplement of paper PMC12532568
